Out of some 5,500 compounds screened, about 2,000 (36%) were called active. Not shown: some 18% with an inconclusive outcome. Rule as the data show it: active = normalized growth mostly below about 0.91 (no sharp cut-off); inconclusive = no clear call, values can overlap the other calls; inactive = mostly above about 0.92. Some of the results follow.
Assay: chemical genetic growth profiling, strain panel (AID 1159580);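 also: tested at 20 µM; growth read once vehicle control cultures reached saturation at 30 °C; 1 = growth at the plate median or of vehicle wells; lower values mean less growth of the strain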
Conditions: growth OD

Measured: normalized growth

CN1CC(=O)N=C1N
inactive: S. cerevisiae deletion strains, locus YJR043C, strain POL32, active compounds read low 1.01 | S. cerevisiae deletion strains, locus YJR066W, strain TOR1, active compounds read low 0.902 | S. cerevisiae deletion strains, locus YJR075W, strain HOC1, active compounds read low 1.01 | S. cerevisiae deletion strains, locus YKL009W, strain mrt4, active compounds read low 1.05 | S. cerevisiae deletion strains, locus YKL068W, active compounds read low 0.996 | S. cerevisiae deletion strains, locus YKL085W, strain MDH1 (second series), active compounds read low 0.998 | S. cerevisiae deletion strains, locus YKL085W, strain MDH1, active compounds read low 0.998 | S. cerevisiae deletion strains, locus YKL160W, strain elf1, active compounds read low 1.01 | S. cerevisiae deletion strains, locus YKR001C, strain vps1, active compounds read low 1.01 | S. cerevisiae deletion strains, locus YKR026C, strain gcn3, active compounds read low 0.994 | S. cerevisiae deletion strains, locus YKR091W, strain srl3, active compounds read low 1.02 | S. cerevisiae deletion strains, locus YLL001W, strain dnm1, active compounds read low 1.01 | S. cerevisiae deletion strains, locus YLL026W, active compounds read low 1.02 | S. cerevisiae deletion strains, locus YLL041C, strain sdh2, active compounds read low 1.02 | S. cerevisiae deletion strains, locus YLR027C, strain aat2, active compounds read low 1.03 | S. cerevisiae deletion strains, locus YLR039C, strain RIC1, active compounds read low 1.04 | S. cerevisiae deletion strains, locus YLR058C, strain SHM2, active compounds read low 1.01 | S. cerevisiae deletion strains, locus YLR102C, strain apc9, active compounds read low 0.992 | S. cerevisiae deletion strains, locus YLR113W, strain HOG1, active compounds read low 0.94 | S. cerevisiae deletion strains, locus YLR221C, strain rsa3, active compounds read low 1.05 | S. cerevisiae deletion strains, locus YLR258W, strain gsy2, active compounds read low 1.03 | S. cerevisiae deletion strains, locus YLR262C, strain YPT6 (second series), active compounds read low 1.09 | S. cerevisiae deletion strains, locus YLR262C, strain YPT6, active compounds read low 1.08 | S. cerevisiae deletion strains, locus YLR268W, strain sec22, active compounds read low 0.977 | S. cerevisiae deletion strains, locus YLR320W, strain mms22, active compounds read low 1.07 | S. cerevisiae deletion strains, locus YLR330W, strain CHS5, active compounds read low 1.01 | S. cerevisiae deletion strains, locus YLR342W, strain FKS1 (second series), active compounds read low 0.984 | S. cerevisiae deletion strains, locus YLR342W, strain FKS1, active compounds read low 1.03 | S. cerevisiae deletion strains, locus YLR357W, strain rsc2, active compounds read low 1.01 | S. cerevisiae deletion strains, locus YLR370C, strain arc18, active compounds read low 1.02 | S. cerevisiae deletion strains, locus YLR371W, strain rom2, active compounds read low 0.985 | S. cerevisiae deletion strains, locus YLR384C, strain iki3, active compounds read low 1.01 | S. cerevisiae deletion strains, locus YLR418C, strain cdc73, active compounds read low 0.98 | S. cerevisiae deletion strains, locus YML016C, strain PPZ1, active compounds read low 1.01 | S. cerevisiae deletion strains, locus YML032C, strain rad52, active compounds read low 0.987 | S. cerevisiae deletion strains, locus YML120C, strain ndi1, active compounds read low 1.03 | S. cerevisiae deletion strains, locus YML124C, strain tub3, active compounds read low 0.992 | S. cerevisiae deletion strains, locus YMR058W, strain fet3, active compounds read low 1.04 | S. cerevisiae deletion strains, locus YMR078C, strain ctf18, active compounds read low 1 | S. cerevisiae deletion strains, locus YMR125W, strain sto1, active compounds read low 1.02 | S. cerevisiae deletion strains, locus YMR129W, active compounds read low 1.01 | S. cerevisiae deletion strains, locus YMR205C, strain PFK2, active compounds read low 1.08 | S. cerevisiae deletion strains, locus YMR223W, strain ubp8, active compounds read low 0.992 | S. cerevisiae deletion strains, locus YMR231W, strain pep5, active compounds read low 1.01 | S. cerevisiae deletion strains, locus YMR307W, strain GAS1, active compounds read low 0.998 | S. cerevisiae deletion strains, locus YNL067W, strain RPL9B, active compounds read low 1.01 | S. cerevisiae deletion strains, locus YNL071W, strain lat1, active compounds read low 1.03 | S. cerevisiae deletion strains, locus YNL128W, strain TEP1, active compounds read low 1.04 | S. cerevisiae deletion strains, locus YNL183C, strain NPR1, active compounds read low 0.893 | S. cerevisiae deletion strains, locus YNL209W, strain ssb2, active compounds read low 1.03 | S. cerevisiae deletion strains, locus YNL233W, strain BNI4, active compounds read low 1.01 | S. cerevisiae deletion strains, locus YNL248C, strain rpa49, active compounds read low 1.02 | S. cerevisiae deletion strains, locus YNL250W, strain rad50, active compounds read low 0.996 | S. cerevisiae deletion strains, locus YNL271C, strain bni1, active compounds read low 0.991 | S. cerevisiae deletion strains, locus YNL298W, strain CLA4, active compounds read low 0.988 | S. cerevisiae deletion strains, locus YNL307C, strain MCK1, active compounds read low 0.98 | S. cerevisiae deletion strains, locus YNL322C, strain KRE1 (second series), active compounds read low 1.02 | S. cerevisiae deletion strains, locus YNL322C, strain KRE1, active compounds read low 1.01 | S. cerevisiae deletion strains, locus YNR049C, strain mso1, active compounds read low 1.01 | S. cerevisiae deletion strains, locus YNR052C, strain pop2, active compounds read low 0.991 | S. cerevisiae deletion strains, locus YOL012C, strain htz1 2.03 | S. cerevisiae deletion strains, locus YOL147C, strain pex11, active compounds read low 0.99 | S. cerevisiae deletion strains, locus YOR001W, strain rrp6, active compounds read low 1.02 | S. cerevisiae deletion strains, locus YOR061W, strain CKA2, active compounds read low 1.01 | S. cerevisiae deletion strains, locus YOR069W, strain VPS5, active compounds read low 1.01 | S. cerevisiae deletion strains, locus YOR070C, strain gyp1, active compounds read low 1.03 | S. cerevisiae deletion strains, locus YOR080W, strain dia2, active compounds read low 1.02 | S. cerevisiae deletion strains, locus YOR083W, strain WHI5, active compounds read low 1.01 | S. cerevisiae deletion strains, locus YOR106W, strain vam3, active compounds read low 1.02 | S. cerevisiae deletion strains, locus YOR136W, strain idh2, active compounds read low 0.996 | S. cerevisiae deletion strains, locus YOR144C, strain elg1, active compounds read low 0.997 | S. cerevisiae deletion strains, locus YOR184W, strain ser1, active compounds read low 1.03 | S. cerevisiae deletion strains, locus YOR231W, strain MKK1, active compounds read low 0.964 | S. cerevisiae deletion strains, locus YOR265W, strain rbl2, active compounds read low 1.01 | S. cerevisiae deletion strains, locus YOR270C, strain vph1, active compounds read low 1.11 | S. cerevisiae deletion strains, locus YOR290C, strain snf2, active compounds read low 1.02 | S. cerevisiae deletion strains, locus YOR316C, strain cot1, active compounds read low 0.993 | S. cerevisiae deletion strains, locus YPL051W, strain arl3, active compounds read low 1.02 | S. cerevisiae deletion strains, locus YPL055C, strain LGE1, active compounds read low 1.03 | S. cerevisiae deletion strains, locus YPL078C, strain atp4, active compounds read low 1.02 | S. cerevisiae deletion strains, locus YPL106C, strain sse1, active compounds read low 1.02 | S. cerevisiae deletion strains, locus YPL240C, strain hsp82, active compounds read low 1.02 | S. cerevisiae deletion strains, locus YPL256C, strain CLN2, active compounds read low 0.946 | S. cerevisiae deletion strains, locus YPR119W, strain clb2, active compounds read low 0.991 | S. cerevisiae deletion strains, locus YPR141C, strain kar3, active compounds read low 0.989 | S. cerevisiae deletion strains, locus YPR163C, strain tif3, active compounds read low 0.982 | S. cerevisiae deletion strains, locus YPR167C, strain met16, active compounds read low 0.979 | S. cerevisiae deletion strains, strain wtn01, active compounds read low 0.974 | S. cerevisiae strains, strain wild type, active compounds read low 1.01

— PubChem BioAssay AID1159580 (chemical genetic matrix, 2015)
